Sampled rows, rich in hits. Any-hit rate of the full collection: about 0.9%.
SRC2 TRFRET art – TR-FRET signal artefacts, primary screen, artefact control for PPARgamma SRC-2 agonist project, biochemical; TR-FRET artefact counter-screen; stronger effect = higher value; TR-FRET ratio at 8 µM; 0.4% of 200,000 active; AID 1049, 2008; in the data active = TR-FRET ratio above about 2000
SRC3 TRFRET art – TR-FRET detection interference compounds, artefact control for PPARgamma SRC-3 recruitment agonists, biochemical, TR-FRET ratio; TR-FRET artefact counter-screen, PPARgamma/SRC-3 format; stronger effect = higher value; TR-FRET ratio at 8 µM; 0.39% of 99,000 active; in the data active = TR-FRET ratio above about 2000
SRC1 TRFRET art – TR-FRET detection interference compounds, primary screen, artefact control for PPARgamma SRC-1 recruitment agonists, biochemical, TR-FRET emission ratio; TR-FRET ratio at 8 µM; 0.34% of 99,000 active; TR-FRET detection artefact counter-screen; stronger effect = higher value; AID 1051, 2008; in the data active = TR-FRET ratio above about 2300
PPARg SRC1 recr – PPARgamma agonists recruiting SRC-1 coactivator, primary screen, biochemical. PPARgamma-SRC-1 coactivator recruitment biochemical assay. activation, % at 8 µM. 0.41% of 200,000 active; in the data active = activation above about 19%
PPARg SRC3 recr – PPARgamma agonists recruiting SRC-3 coactivator, primary screen, biochemical. Peroxisome proliferator-activated receptor gamma (Homo sapiens), P37231. biochemical PPARgamma/SRC-3 coactivator recruitment assay. activation, % at 8 µM. 0.26% of 200,000 active. AID 731, 2007; in the data active = activation above about 23%
PPARg SRC2 recr – agonists of PPARg-SRC-2 recruitment, primary screen, biochemical, HTS; Peroxisome proliferator-activated receptor gamma (Homo sapiens), P37231; PPARgamma LBD-SRC-2 recruitment; activation, % at 8 µM; 0.34% of 200,000 active
PPARg SRC2 conf – agonists of PPARgamma SRC-2 coactivator recruitment, confirmation, biochemical, HTS. shares compounds with PPARg SRC3 recr. biochemical SRC-2 recruitment by PPARgamma. activation, % at 8 µM. 52% of 790 active. AID 1297, 2008
PPARg SRC1 ag – PPARgamma agonists recruiting SRC-1 coactivator, confirmation, biochemical. PPARgamma–SRC-1 coactivator recruitment biochemical assay. 43% of 790 active. shares compounds with PPARg SRC3 recr. AID 1300, 2008. activation, % at 8 µM; in the data active = activation above about 20%
PPARg SRC3 ag – PPARgamma-driven SRC-3 coactivator recruitment agonists, confirmation, biochemical; shares compounds with PPARg SRC3 recr; biochemical PPARgamma-SRC-3 coactivator recruitment, agonist mode; 29% of 790 active; activation, % at 8 µM; in the data active = activation above about 24%
Numbers stand for hits; - = inactive; . = no result given. Cut-off read from the data, not from the text of the source, unless noted: active = activation above about 22%; inactive = the rest.

SMILES	SRC2 TRFRET art	SRC3 TRFRET art	SRC1 TRFRET art	PPARg SRC1 recr	PPARg SRC3 recr	PPARg SRC2 recr	PPARg SRC2 conf	PPARg SRC1 ag	PPARg SRC3 ag
O=C1C=CC(=O)N1c1ccc(OC(F)F)cc1	-	-	-	-	-	-	.	.	.
COc1cnn(-c2ccccc2)c(=O)c1SCc1ccc(Cl)c(Cl)c1	-	.	.	-	-	-	.	.	.
Cn1c(SCc2cccnc2)nc2c(c1=O)SCC2	2241	-	-	-	-	-	.	.	.
NC(N)=N/N=C/c1ccc(Br)cc1	-	-	-	-	-	-	.	.	.
COc1cc2cc3c(N)c(C(=O)NCc4ccco4)sc3nc2cc1OC	-	.	.	21	-	-	-	-	-
CCOc1ccc(Br)cc1C(=O)N/N=C/c1ccc([N+](=O)[O-])cc1	-	-	-	-	-	-	.	.	.
O=C(c1cc(-c2cccs2)nc2ccccc12)N1CCN(c2ccccc2)CC1	-	-	-	-	-	-	.	.	.
COc1ccc(CC(=O)NNC(=O)COc2ccc3ccccc3c2)cc1	3867	4430	6123	193.8	142.3	213.7	256.0	195.8	169.4
Nc1c(C(=O)Nc2ccc(Br)cc2)sc2nc(-c3ccco3)ccc12	-	.	.	-	-	22.6	-	-	-
OCC1(Cc2ccc(Cl)cc2)CCN(Cc2ccc3nsnc3c2)CC1	-	-	2393	-	-	-	.	.	.
O=c1/c(=C/c2ccc(O)c([N+](=O)[O-])c2)sc2nc3ccccc3n12	-	-	-	-	-	-	.	.	.
Cc1cccc(Nc2nc(-c3ccccc3)c(C(=O)Nc3cccnc3)s2)c1	2484	3117	3448	29	27	38	57	44	38
Cc1ccccc1Nc1nc(-c2ccccc2)c(C(=O)Nc2cccnc2)s1	1978	2456	2835	24.5	-	26.5	44.0	35.8	26.4
COCCNC(=O)CSc1cc(=O)n(C)c2cc(Cl)ccc12	2945	2886	3701	62	40	28	39	26	27
CSc1nc(SCC(=O)NC(c2ccccc2)c2ccccc2)c2c3c(sc2n1)CN(C)CC3	2069	.	.	-	-	-	.	.	.
COc1ccc(CCNC(=O)C(=O)Nc2ccc3c(c2)OCO3)cc1OC	-	-	-	-	-	-	.	.	.
O=c1oc(-c2ccccc2F)nc2c1cnn2-c1ccccc1	-	.	.	23	-	-	-	25	27
O=C(NNC(=O)c1cccnc1SCc1cccc([N+](=O)[O-])c1)c1ccccn1	-	-	-	-	-	-	.	.	.
CCCN(C(=O)COc1ccc(Cl)cc1Cl)c1c(N)n(Cc2ccccc2)c(=O)[nH]c1=O	-	-	-	-	-	-	.	.	.
O=C(NCCCN1CCOCC1)c1ccc(CSc2ccc(Cl)cc2)cc1	-	-	-	-	-	-	.	.	.
CSc1cnn(-c2ccccc2)c(=O)c1SC	3988	.	.	105.8	151.6	120.8	98.7	68.1	67.5
CC(Oc1ccccc1)c1ccn[nH]1 (stereo not given)	-	-	-	-	-	-	.	.	.
CC(C)(C)NS(=O)(=O)c1ccc(/C=C/C(=O)O)cc1	-	-	-	-	-	-	.	.	.
O=C(c1cc(-c2ccccn2)nc2c(Cl)cccc12)N1CCN(S(=O)(=O)c2ccccc2)CC1	2813	3978	-	-	-	-	.	.	.
Cc1ccc(-n2c(-c3nn(C)cc3Cl)n[nH]c2=S)cc1	-	-	-	-	-	-	.	.	.
CCOc1ccc(-c2csc(/C(C#N)=C\c3ccc(O)c([N+](=O)[O-])c3)n2)cc1	-	-	-	-	-	-	.	.	.
